Screening results (PubChem BioAssay)
Compounds with a hit are over-represented: about 3.4% of the library has one in this group of screens.
FBW7 act – human FBW7 E3 ligase activation, primary screen; Q969H0; AlphaScreen FBW7–phospho-cyclin E peptide binding, activator screen; normalized activity (activation), % at 26.1 µM; 650,000 compounds, 0.13% hits; AID 1259310; in the data active = normalized activity above about 1.9%;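 also: purified mutant Fbw7 with reduced substrate affinity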
Target sequence (Q969H0 whole entry, looked up): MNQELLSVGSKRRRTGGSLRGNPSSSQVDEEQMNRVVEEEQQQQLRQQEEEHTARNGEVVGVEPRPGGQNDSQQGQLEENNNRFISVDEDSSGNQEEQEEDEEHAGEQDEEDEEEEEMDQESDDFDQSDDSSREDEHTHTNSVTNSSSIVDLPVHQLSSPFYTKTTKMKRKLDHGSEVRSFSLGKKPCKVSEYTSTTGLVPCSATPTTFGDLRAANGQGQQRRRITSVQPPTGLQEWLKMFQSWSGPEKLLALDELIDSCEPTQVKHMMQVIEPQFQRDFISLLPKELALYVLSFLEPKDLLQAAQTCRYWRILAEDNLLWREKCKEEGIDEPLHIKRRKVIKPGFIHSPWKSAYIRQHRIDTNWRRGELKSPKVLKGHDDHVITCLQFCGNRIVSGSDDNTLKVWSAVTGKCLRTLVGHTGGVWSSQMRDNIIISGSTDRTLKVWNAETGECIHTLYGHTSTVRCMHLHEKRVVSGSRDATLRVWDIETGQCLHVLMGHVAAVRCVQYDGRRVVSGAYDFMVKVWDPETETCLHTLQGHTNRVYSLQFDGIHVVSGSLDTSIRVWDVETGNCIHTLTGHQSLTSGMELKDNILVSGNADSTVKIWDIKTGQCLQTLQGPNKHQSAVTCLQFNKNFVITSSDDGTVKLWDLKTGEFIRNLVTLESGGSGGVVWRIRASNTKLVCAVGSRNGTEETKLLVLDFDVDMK
MITF primary – human MITF inhibition, primary screen | inhibition, % at 2.6 µM | AlphaScreen MITF homodimerization, bead proximity signal | O75030 | 650,000 compounds, 0.91% hits; in the data active = inhibition above about 50%;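 also: 0% = vehicle wells with protein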
GPR151 ag – activates the human receptor GPR151. Q8TDV0. PathHunter beta-arrestin GPR151 cells, luminescence. activation, % at 11.2 µM. 650,000 compounds, 1% hits. AID 1508602; in the data active = activation above about 4.9%;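 also: 0% = median of compound wells and 100% = cells with positive control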
TEAD-YAP inh – TEAD-YAP interaction inhibition. AID 1259422. HEK-TIYL cells, TEAD-Gal4/YAP UAS-luciferase luminescence. 640,000 compounds, 1.4% hits. inhibition, % at 9.12 µM; in the data active = inhibition above about 32%;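 also: 0% = median of test compound wells and 100% = reference inhibitor wells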
GPR151 conf act – confirmation of human GPR151 activators; shares compounds with GPR151 ag; GPR151 PathHunter beta-arrestin cells, luminescence, 90 min; % of EA-reagent control over plate median; activation, % at 11.2 µM; 6,700 tested, under 10 active; AID 1508609;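 active = mean percent activation across replicates above the confirmation screen cutoff of 4.91%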
GPR119 counter – GPR119 activation, counter-screen for GPR151 activators; shares compounds with GPR151 ag; GPR119 PathHunter beta-arrestin cells, luminescence, 90 min; 0 = compound-well median, 100 = enzyme-acceptor control; activation, % at 11.2 µM; 6,700 compounds, 0.3% hits; AID 1508611;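 active = mean percent activation in the counterscreen above 29.09%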;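 also: counterscreen on off-target GPR119 to flag nonselective hits from the GPR151 activator screen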
The depositor's hits bear a star; . = no result shown; ! = not confirmed by another sample.

SMILES	FBW7 act	MITF primary	GPR151 ag	TEAD-YAP inh	GPR151 conf act	GPR119 counter
CCOC(=O)C1C(=O)C=C(c2ccc(C)cc2)CC1c1ccccc1OCC (configuration not stated)	0	15	5.3*	3	0	0
Cc1ccc(S(=O)(=O)N2CCCC2CNC(=O)Nc2ccc(Cl)cc2)cc1 (configuration not stated)	0	-6	6.0*	4	0	-8
O=C(COC(=O)c1cccc(S(=O)(=O)N2CCCCCC2)c1)c1ccc(F)cc1	0	1	1	6	.	.
CCOc1cccc(NC(=O)/C(C#N)=C\c2ccc(OCC(=O)O)c(Br)c2)c1	0	-9	6.1*	4	-1	-9
CN(c1ccc(F)cc1)S(=O)(=O)c1ccc2[nH]cc(C(=O)NCC3CCCO3)c(=O)c2c1 (configuration not stated)	0	-5	5.4*	-1	0	0
COc1cc(N2CCOCC2)ccc1Nc1cc(Nc2ccccc2C(N)=O)c(C(F)F)cn1	0	-5	0	-11	.	.
CC12CCCCC1C2C(=O)N/N=C\c1ccc(-c2ccc(C(=O)O)cc2)o1 (configuration not stated)	0	9	0	-31	.	.
COc1ccc(N=Cc2c(O)[nH]c(=S)[nH]c2=O)cc1OC	0	-5	7.2*	2	0	8
CCC(=O)Nc1nn2c(CC(C)C)nnc2s1	0	-13	5.0*	6	0	-6
C=CCn1c(=O)c2ccccc2n2c(SCC(=O)NC(C)(C)C)nnc12	0	-4	-1	7	.	.
CC(C(=O)OCC(=O)Nc1ccc(SC(F)F)cc1)N1C(=O)c2ccccc2C1=O (configuration not stated)	0	0	5.8*	-4	0	-9
Cc1cccc(-c2noc(CCC(=O)N(C)C)n2)c1	0	-7	-4	-42	.	.
c1ccc(OCCNc2nc(Nc3nccc4ccccc34)nc3nc[nH]c23)cc1	0	3	3	3	.	.
O=C(O)c1c(Br)sc(-c2ccccc2)c1-c1ccccc1	0	-1	7.1*	-11	0	-2
CC(=O)Nc1cc(-c2nc3ccccc3s2)ccc1C	0	-4	0	-34	.	.
c1cnc(N2CCN(c3nc4nonc4nc3N3CCCC3)CC2)cn1	0	-2	-1	3	.	.
COC1CCN(c2nc3nonc3nc2NCc2cccs2)CC1	0	6	8.8*	-27	1	2
O=C(NCc1nc(-c2ccncc2)n[nH]1)C(c1ccccc1)C1CCCCC1 (configuration not stated)	0	-6	7.1*	0	0	-2
COC(=O)c1oc2ccc(OC)cc2c1N	0	3	-2	-21	.	.
Cc1ccccc1/C=C1\N=C(c2cccc(F)c2)OC1=O	0	12	-1	-4	.	.
CCOc1ccc(N(CC(=O)NC(C)(C)C)S(=O)(=O)c2ccc(SC)cc2)cc1	0	3	22*	13	0	-4
COC(=O)c1ccc2c(=O)n(Cc3ccc(C(=O)NC4CCCCCC4)cc3)c(=S)[nH]c2c1	0	-10	6.0*	-7	-2	-21
NC(=O)c1ccc(-c2nc(Nc3ccc(N4CCOCC4)cc3)c3ncn(Cc4ccc(C(F)(F)F)cc4)c3n2)cc1	0	-6	0	6	.	.
O=C(c1ccc2c(c1)OCO2)C1CCCN(S(=O)(=O)c2ccc3c(c2)OCCO3)C1 (configuration not stated)	1	9	-2	-5	.	.
c1ccc2[nH]c(CNc3nc(Nc4ccc(-n5ccnc5)cc4)nc4c3ncn4C3CCCCC3)nc2c1	0	-9	-2	-24	.	.
SMILES	FBW7 act	MITF primary	GPR151 ag	TEAD-YAP inh	GPR151 conf act	GPR119 counter
O=C(Nc1nc(-c2ccccn2)cs1)C1CC1	0	35	-1	-27	.	.
COc1cc(/C=C2\N=C(c3cc(OC)c(OC)c(OC)c3)OC2=O)cc(Br)c1OC(C)=O	0	11	5.5*	7	0	12
COc1cc(-c2cnc3c(NC4CCC(O)CC4)nccn23)cc(OC)c1OC (configuration not stated)	0	0	0	15	.	.
Cc1ccc(/C=C/C(=O)NCc2ccc(S(N)(=O)=O)cc2)o1	-1	5	6.3*	-6	0	-4
Cn1c(=O)c2c(nc(NCCOCCO)n2Cc2ccc(Cl)c(Cl)c2)n(C)c1=O	0	-3	5.2*	-10	1	6
Cc1ccc(N2CC(NC(=O)C3CCCC3)CC2=O)cc1C (configuration not stated)	0	-15	5.5*	6	1	6
COc1ccc(S(=O)(=O)n2nc(OC(=O)c3ccc([N+](=O)[O-])cc3)cc2N)cc1	0	13	0	4	.	.
NS(=O)(=O)c1ccc(NC(=S)NCc2ccc3c(c2)OCO3)cc1	0	-12	9.1*	-2	0	2
CCOC(=O)c1c(NC(=O)COc2ccc(CC)cc2)sc2c1CCC2	1	2	0	-8	.	.
O=[N+]([O-])c1ccccc1NCCNCCO	0	-1	7.9*	3	0	-2
O=C(Nc1ccnn1C1CCN(Cc2ccccc2F)CC1)C1CCCC1	0	0	5.3*	-9	-1	-16
COc1cccc(C(=O)Nc2ccc3oc(-c4ccc(C(C)(C)C)cc4)nc3c2)c1	0	5	1	-3	.	.
CC(C)C(=O)Nc1nnc(S(=O)(=O)N(C)c2ccc(Cl)cc2)s1	0	2	5.8*	12	-1	-4
CCCN(CCO)Cc1ccc(Cl)cc1Cl	0	-2	1	6	.	.
Cc1cccc(Cn2c(SCC(C)C)nc3c2c(=O)[nH]c(=O)n3C)c1	1	19	5.2*	2	0	1
COc1ccc(C2C3C(C)=NN=C3CC(C)(O)C2C(C)=O)cc1 (configuration not stated)	0	13	6.6*	-1	2	11
Cn1cc(-c2ccc3ccccc3n2)c(=S)c2ccccc21	0	2	-1	-49	.	.
O=C(NN1C(=O)C2C3C=CC(C3)C2C1=O)c1ccc(Cl)cc1Cl (configuration not stated)	0	12	0	-2	.	.
COc1cc(Nc2c(C)c(C)nc3ncnn23)cc(OC)c1	0	-1	0	-2	.	.
CN=c1scc(C)n1/N=C/c1ccccc1I	0	-4	-1	-72	.	.
O=C1CSC(=S)N1/N=C/c1ccccc1OS(=O)(=O)c1ccccc1	0	12	-1	5	.	.
N#CC1=C(NC(=O)c2ccc([N+](=O)[O-])cc2)CCC1	0	3	5.6*	9	-1	6
